The nature of this test: Vibrio cholerae motility inhibitors, OD read-out (AID 588778). To be noted: stronger effect = higher value.
The mark [1] stands for this setting: measured here: bacterial viability at 10 ug/mL.

Out of some 10,000 compounds screened, fewer than 10 were called active. The rule behind the calls is not given here. Not all results are given here.

Regarding `Cn1cnnc1SCC(=O)Nc1ccccn1`, the inhibition runs as follows: (concentration not given here) 9.88% (inactive); under setting [1], 31.7%.
`Clc1ccc(Cc2nc(-c3cccnc3)no2)cc1`: the inhibition is 5.04% (inactive) (concentration not given here) and 0.075% under setting [1].
For `CCOc1cc2c(cc1OCC)C(c1ccc(OC)c(OC)c1)N(c1ccc(C(=O)O)cc1)C(=O)C2` (configuration not stated), in that order: -8.01% (inactive) and -1.54%.
For `COc1ccc(Br)cc1CNCc1cccs1`, in that order: 84.4% (inactive) and 24.4%.
As to `C=CCn1c2ccccc2c2nnc(SCC(=O)Nc3cc(C)on3)nc21`, the inhibition was -1.67% (inactive) (concentration not given here) and -8.05% under setting [1].
Consider `CC1=C(C(=O)Nc2nc3ccccc3s2)C(c2ccc(F)cc2)C2=C(CCCC2=O)N1` (configuration not stated), for which the inhibition reads like this: (concentration not given here) -5.34% (inactive); under setting [1], 0.795%.
On the same counts, the results for `CC(C)(NO)C(=O)c1ccc(Cl)cc1` are 1.66% (inactive) and -5.03%.
On the same counts, the results for `CC12CCC(C(=O)NCc3ccccc3Cl)(CC1=O)C2(C)C` (configuration not stated) are 7.42% (inactive) and -6.53%.
For the compound `Cc1cc(NC(=O)COc2cc(C)c(Cl)c(C)c2)no1`, the inhibition runs as follows: (concentration not given here) 3.92% (inactive); under setting [1], -7.52%.
On the same counts, the results for `CCOc1ccc2ccccc2c1C(=O)NCc1cccs1` are 17.9% (inactive) and 2.9%.
For `O=C(CC1(c2ccc(Cl)cc2)C(=O)c2ccccc2C1=O)N1CCCCC1`, in that order: 16% (inactive) and -0.9%.
Consider `Cc1occc1C(=O)Nc1cc(=O)n(C)c(=O)n1C`, for which the inhibition was 3.62% (inactive) (concentration not given here) and -1.31% under setting [1].
On the same counts, the results for `Cc1c(C(=O)c2ccccc2)c(=O)n(C)c(=O)n1C` are -8.62% (inactive) and 1.24%.
For `COc1ccc(OC)c(NC(=O)Cn2c(C)ccc2C)c1`, in that order: 5.31% (inactive) and 2.44%.
For `CC12CCC(C(=O)Nc3ccc(SC(F)F)cc3)(CC1=O)C2(C)C` (configuration not stated), in that order: 7.67% (inactive) and 34.3%.
With `S=C(NCc1ccc(Cl)cc1)N1CCC2(CC1)OCCO2`, the inhibition was -10.1% (inactive) (concentration not given here) and -3.96% under setting [1].
With `OCCNC(=S)NC1CCCCC1`, the inhibition runs as follows: (concentration not given here) -10.2% (inactive); under setting [1], -4.3%.
On to `OCCNC/C=C/c1c(F)c(F)c(F)c(F)c1F`, for which the inhibition by setting is: (concentration not given here) 8.12% (inactive); under setting [1], 1.91%.
On the same counts, the results for `O=C(c1ccc(Sc2nnc(Cc3ccccc3)n2-c2ccccc2)c([N+](=O)[O-])c1)N1CCCC1` are -6.85% (inactive) and 7.99%.
For the compound `COc1ccc(NC(=S)Nc2ccccc2OC(F)F)cc1OC`, the inhibition by setting is: (concentration not given here) -38% (inactive); under setting [1], -5%.
`Cc1ccc(OCc2nnc(SCC(=O)N3CCc4ccccc43)n2N)cc1C`: the inhibition (concentration not given here) is -18.2% (inactive) and the inhibition under setting [1] was -12.3%.
On the same counts, the results for `C=C1C2(C(=O)Nc3nc4ccc(Br)cc4s3)CCC(C2)C1(C)C` (configuration not stated) are -2.38% (inactive) and -1.19%.
For `Cc1cc(Cl)c(OCCOCCn2cnc3ccccc3c2=O)c(Br)c1`, in that order: 4.18% (inactive) and -5.62%.
For `Cc1c(N2C(=O)C3C4C=CC(C5CC45)C3C2=O)c(=O)n(-c2ccccc2)n1C` (configuration not stated), in that order: -7.28% (inactive) and -4.46%.
Consider `COc1ccc(NC(=S)N2CCCC2C(=O)N2CCCC2)cc1` (configuration not stated), for which the inhibition (concentration not given here) is 41.3% (inactive) and the inhibition under setting [1] was 7.73%.
For `CN(C)C(=O)c1ccccc1C(=O)N(C)C`, the inhibition by setting is: (concentration not given here) -3.26% (inactive); under setting [1], 34.3%.
For the compound `C[C@@H](NC(=O)C1CCN(Cc2cccc(Cl)c2)CC1)c1ccccc1`, the inhibition runs as follows: (concentration not given here) 19.5% (inactive); under setting [1], 5.13%.
For `Cc1cccc(C(=O)Nc2ccc(I)cc2C(=O)N2CCCC2)c1`, in that order: -0.8% (inactive) and -1.35%.
On the same counts, the results for `C=CCn1c(SCC(=O)Nc2c(C)cc(I)cc2C)nnc1-c1ccco1` are 5% (inactive) and -2.52%.
For `COc1cccc(-c2cc(C(F)(F)F)n3ncc(C(=O)OC(C)C)c3n2)c1`, in that order: 14.1% (inactive) and 15.9%.
On to `Cc1cc(Br)c(NC(=O)CSc2ccc(Cl)cc2)cc1C`, for which the inhibition is, setting by setting: (concentration not given here) -1.15% (inactive); under setting [1], 5.67%.
On the same counts, the results for `COc1ccc(N(C)NC(=O)Cc2ccccc2)cc1` are 16.7% (inactive) and 4.27%.
Consider `O=C(CC(NCc1ccccn1)C(=O)O)Nc1ccc(Cl)cc1` (configuration not stated), for which the inhibition is, setting by setting: (concentration not given here) 4.17% (inactive); under setting [1], -9.2%.
On the same counts, the results for `COCc1cc(CN2CCCCC2)c(O)c2ncccc12` are 34% (inactive) and 5.26%.
On the same counts, the results for `COc1cc(C(=O)Nc2nnc(-c3sccc3C)s2)cc(OC)c1OC` are -3.78% (inactive) and -6.72%.
Regarding `OCC(CO)(CO)NCC(O)CN1c2ccccc2Sc2ccccc21` (configuration not stated), the inhibition by setting is: (concentration not given here) 3.65% (inactive); under setting [1], -1.83%.
On the same counts, the results for `c1cncc(Nc2nc(-c3cccs3)cs2)c1` are 13.2% (inactive) and -2.87%.
In the case of `COc1ccc(Cl)cc1NC(=S)Nc1cccc(C)n1`, the inhibition (concentration not given here) is -27.1% (inactive) and the inhibition under setting [1] was -16.2%.
Turning to `COc1ccc(C(=O)Nc2ncccc2O)cc1`, the inhibition is 10.3% (inactive) (concentration not given here) and 2.51% under setting [1].
For `S=C(NCc1ccco1)NNC(=S)Nc1ccc(Cl)cc1`, the inhibition (concentration not given here) is 13.3% (inactive) and the inhibition under setting [1] came to 5.16%.
On the same counts, the results for `CCCC(=O)c1ccc(N2CCN(C(=O)c3ccccc3Br)CC2)c(F)c1` are 1.55% (inactive) and 4.06%.
As to `COC(=O)C1=CN(c2ccc(F)c(F)c2)C=C(C(=O)OC)C1c1cc(OC)ccc1OC`, the inhibition runs as follows: (concentration not given here) -1.54% (inactive); under setting [1], -3.16%.
For `Cc1sc(NCc2cc(Cl)ccc2O)nc1-c1ccc(F)cc1`, in that order: 14% (inactive) and -2.93%.
On to `O=C(Oc1ccc(Cl)cc1Br)c1ccc(F)cc1`, for which the inhibition (concentration not given here) was -4.46% (inactive) and the inhibition under setting [1] was -5.02%.
For `COc1c(S(=O)(=O)N2CCCN(S(=O)(=O)c3ccc(Cl)c(Cl)c3OC)CC2)ccc(Cl)c1Cl`, in that order: 8.96% (inactive) and 22.4%.
For `COc1cc(NC(=O)CS)cc(OC)c1`, in that order: -28.8% (inactive) and -11%.
For `CC(CCc1ccccc1)NC(=O)c1cccnc1` (configuration not stated), in that order: 14.2% (inactive) and -1.57%.
For the compound `CCOc1ccc(-n2nc3ccc(NC(=S)NC(=O)CC)cc3n2)cc1`, the inhibition runs as follows: (concentration not given here) -22.2% (inactive); under setting [1], -6.24%.
For `CC1(C)CC(=O)C2=C(C1)NC(Nc1nc3ccccc3s1)=NC21C(=O)Nc2ccccc21` (configuration not stated), in that order: 5.23% (inactive) and -0.54%.
As for `O=C(CCC(=O)Nc1ccccc1Cl)NNC(=S)NCc1ccco1`, the inhibition (concentration not given here) was 7.34% (inactive) and the inhibition under setting [1] was 30.6%.
For `O=C(CCCOc1ccc(Cl)cc1Cl)N1CCN(Cc2ccc3c(c2)OCO3)CC1`, in that order: 15.4% (inactive) and 5.35%.
For `CCc1[nH]nc2c1C1(CN3CCC1CC3)C(C#N)=C(N)O2` (configuration not stated), in that order: -3.07% (inactive) and -0.3%.
On the same counts, the results for `CCN1C(=O)Cc2cc(S(N)(=O)=O)ccc21` are 13.3% (inactive) and 0.76%.
Consider `O=C(NCCc1ccccc1)c1ccc(CNS(=O)(=O)c2cccc(Cl)c2)cc1`, for which the inhibition is -4.41% (inactive) (concentration not given here) and -10.6% under setting [1].
For `Cc1ccc(NC(NC=O)C(Cl)(Cl)Cl)c(C)c1` (configuration not stated), in that order: 1.46% (inactive) and 2.8%.
With `CCc1cc(C(=O)OC)c(NC(=O)c2cc(Br)cs2)s1`, the inhibition was 6.03% (inactive) (concentration not given here) and 1.94% under setting [1].
For `Cc1cccc(C)c1N1CCN(C(=O)N2CCCCC2)CC1`, in that order: 8.63% (inactive) and -4.82%.
For `COc1ccc(-c2csc3ncnc(SCc4c(C)noc4C)c23)cc1`, in that order: 24.7% (inactive) and 4.67%.
For `Cc1cc2ccccc2n2c(SCC(=O)c3ccc4c(c3)OCCO4)nnc12`, in that order: 0.44% (inactive) and -5.11%.
Turning to `O=C(c1cccs1)N1C(=O)c2cccc3c(S(=O)(=O)N4CCCC4)ccc1c23`, the inhibition was 11.6% (inactive) (concentration not given here) and -0.47% under setting [1].
For `CCSc1nnc(NC(=O)c2csc3ccccc23)s1`, the inhibition is -5.35% (inactive) (concentration not given here) and -4.62% under setting [1].
For `COc1cc(SC)ccc1C(=O)Nc1cccc(C(F)(F)F)c1`, in that order: 0.295% (inactive) and -4.94%.
As to `CCOC(=O)c1nnc2ccnn2c1N`, the inhibition runs as follows: (concentration not given here) -20.5% (inactive); under setting [1], -4.37%.
For `Cc1csc(NC(=O)CSc2nc3c(c(C(F)(F)F)c2C#N)CCC3)n1`, in that order: 4.09% (inactive) and 1.86%.
On the same counts, the results for `Cc1c(NC(=O)c2nn3c(C(F)(F)F)c4c(nc3c2Cl)-c2ccccc2CC4)c(=O)n(-c2ccccc2)n1C` are -11.3% (inactive) and -0.51%.
On the same counts, the results for `S=C1NC(C23CC4CC(CC(C4)C2)C3)=CC(c2ccc(Cl)cc2)N1` (configuration not stated) are -6.78% (inactive) and -4.13%.
As for `CC(C)CC(C(=O)Oc1ccc2c3c(c(=O)oc2c1)CCC3)N1C(=O)c2ccccc2C1=O` (configuration not stated), the inhibition by setting is: (concentration not given here) 6.55% (inactive); under setting [1], -2.25%.
On the same counts, the results for `CCC(=O)OCC12COC3c4ccccc4OC(C)(CC1C)C3C2C` (configuration not stated) are -16.5% (inactive) and -10.6%.
For `CCOC(=O)c1ccc(NC(=O)COc2ccc3oc(=O)cc(C)c3c2)cc1`, in that order: -17.2% (inactive) and -0.82%.
On the same counts, the results for `Cc1ccccc1C(=O)N1CCN(c2nc(N3CCCC3)nc(N3CCCC3)n2)CC1` are -0.47% (inactive) and 0.25%.
On to `O=C(Cc1c(F)cccc1Cl)NCc1ccc2c(c1)OCO2`, for which the inhibition was 40% (inactive) (concentration not given here) and 7.78% under setting [1].
Take `O=C(CSc1nnnn1-c1ccccc1)c1cc2ccccc2oc1=O`: the inhibition is 3.97% (inactive) (concentration not given here) and -4.29% under setting [1].
For `COCCSc1nnc(NC(=O)Cc2c(F)cccc2Cl)s1`, in that order: -2.92% (inactive) and -1.31%.
On the same counts, the results for `O=C(NC(=O)c1ccccc1)Nc1ccc(Br)cc1` are -16.2% (inactive) and -9.72%.
On the same counts, the results for `COc1c(C)cc(Br)cc1C(=O)NC(=S)Nc1nc(C)cc(C)n1` are -16.1% (inactive) and -11.8%.
`CCCCC(=O)Nc1ccc(NC(=O)C(Cl)(Cl)Cl)cc1OC`: the inhibition is 3.09% (inactive) (concentration not given here) and -3.52% under setting [1].
On the same counts, the results for `O=C(CCOc1ccccc1)Nc1ccc(Br)cc1` are -9.09% (inactive) and -6.95%.
Regarding `O=C(NCc1ccc(-c2nc3ccccc3s2)cc1)c1ccc(Br)o1`, the inhibition (concentration not given here) was 1.75% (inactive) and the inhibition under setting [1] was 9.78%.
Take `Cc1ccc(S(=O)(=O)Nc2cc(Sc3nnnn3-c3ccccc3)c(O)c3ccccc23)cc1`: the inhibition by setting is: (concentration not given here) 15.9% (inactive); under setting [1], 1.17%.
As for `COC(=O)C1=C(C)NC(C)=C(C(=O)OC)C1c1sccc1C`, the inhibition (concentration not given here) is 20.1% (inactive) and the inhibition under setting [1] is -0.13%.
Turning to `CC(=O)CSc1nnc(-c2cccnc2)o1`, the inhibition is, setting by setting: (concentration not given here) -0.39% (inactive); under setting [1], 0.24%.
`O=C(O)C(Cc1ccccc1)N1C(=O)/C(=C/c2ccc([N+](=O)[O-])cc2)SC1=S` (configuration not stated): the inhibition by setting is: (concentration not given here) 8.42% (inactive); under setting [1], 1.4%.
Turning to `CCOC(=O)c1c(NC(=O)Nc2ccccc2C)sc2c1CC(C)(C)OC2`, the inhibition reads like this: (concentration not given here) 9.16% (inactive); under setting [1], 24.8%.
On the same counts, the results for `COc1ccc(OC)c(C(=O)CCC(=O)Nc2cccc(C(F)(F)F)c2)c1` are -4.82% (inactive) and 3.82%.
As for `CCOC(=O)C1(NC(=S)N(CC)CC)Sc2cc(C)ccc2NC1=O` (configuration not stated), the inhibition is 12.1% (inactive) (concentration not given here) and 13.5% under setting [1].
For `CCN(CC)c1ccc(CNC(C)C(O)c2ccccc2)cc1` (configuration not stated), in that order: 19.9% (inactive) and 5.6%.

Usually inhibition stands for the relative decrease from the control value, in per cent.

The record behind these values is PubChem BioAssay AID588778 (Southern Research Institute, 2011).
